Test results published in the supplement of paper PMC7765376.
In all, about 1,500 compounds were measured (“Excess HSA synergy score (sum over dose matrix of excess over highest single agent)”: median about 43, lowest 2% from about -900 on). The sample as a whole holds a higher share of the lowest values than the screen did.

Tested on: PEO-1
Assay: Excess HSA synergy score (sum over dose matrix of excess over highest single agent) (score (summed % response)); higher = less synergy / more antagonism (negative = synergy)
Details: 72 h, read-out: viability/apoptosis luminescence (CellTiter-Glo or Caspase3-Glo / not stated per table)
[1] = matrix design: 6x6, 5-fold dilutions (primary screen)
[2] = matrix design: 10x10, 9-step dilutions (confirmatory)

SMILES	Excess HSA synergy score [1]	Excess HSA synergy score [2]
Nc1nc(Cl)nc2c1ncn2[C@@H]1O[C@H](CO)[C@@H](O)[C@@H]1F [Clofarabine] + CC[C@H](NC(=O)[C@H](C)NC)C(=O)N1C[C@@H](O)C[C@H]1Cc1c(-c2[nH]c3cc(F)ccc3c2C[C@@H]2C[C@H](O)CN2C(=O)[C@H](CC)NC(=O)[C@H](C)NC)[nH]c2cc(F)ccc12 [Birinapant]	-118	-898
CCN(CC)CCOc1ccc(Nc2ncc3cc(-c4c(Cl)cccc4Cl)c(=O)n(C)c3n2)cc1 + CC[C@H](NC(=O)[C@H](C)NC)C(=O)N1C[C@@H](O)C[C@H]1Cc1c(-c2[nH]c3cc(F)ccc3c2C[C@@H]2C[C@H](O)CN2C(=O)[C@H](CC)NC(=O)[C@H](C)NC)[nH]c2cc(F)ccc12 [Birinapant]	-224	-954
CSc1cccc(Nc2ncc3cc(-c4c(Cl)cccc4Cl)c(=O)n(C)c3n2)c1 + CC[C@H](NC(=O)[C@H](C)NC)C(=O)N1C[C@@H](O)C[C@H]1Cc1c(-c2[nH]c3cc(F)ccc3c2C[C@@H]2C[C@H](O)CN2C(=O)[C@H](CC)NC(=O)[C@H](C)NC)[nH]c2cc(F)ccc12 [Birinapant]	-134	
Nc1ncn([C@H]2C[C@H](O)[C@@H](CO)O2)c(=O)n1 [Decitabine] + CC[C@H](NC(=O)[C@H](C)NC)C(=O)N1C[C@@H](O)C[C@H]1Cc1c(-c2[nH]c3cc(F)ccc3c2C[C@@H]2C[C@H](O)CN2C(=O)[C@H](CC)NC(=O)[C@H](C)NC)[nH]c2cc(F)ccc12 [Birinapant]	-104	
CC(C)OC(=O)C1=CN(C(=O)c2ccc(F)c(F)c2)CC(C)(C)c2c1[nH]c1ccccc21 [Turofexorate isopropyl] + CC[C@H](NC(=O)[C@H](C)NC)C(=O)N1C[C@@H](O)C[C@H]1Cc1c(-c2[nH]c3cc(F)ccc3c2C[C@@H]2C[C@H](O)CN2C(=O)[C@H](CC)NC(=O)[C@H](C)NC)[nH]c2cc(F)ccc12 [Birinapant]	99.9	
Nc1nc(F)nc2c1ncn2[C@@H]1O[C@H](CO)[C@@H](O)[C@H]1O [2-Fluoroadenosine] + CC[C@H](NC(=O)[C@H](C)NC)C(=O)N1C[C@@H](O)C[C@H]1Cc1c(-c2[nH]c3cc(F)ccc3c2C[C@@H]2C[C@H](O)CN2C(=O)[C@H](CC)NC(=O)[C@H](C)NC)[nH]c2cc(F)ccc12 [Birinapant]	41.5	
CC1=C(CO)C(=O)O[C@@H]([C@@H](C)[C@H]2CC[C@H]3[C@@H]4C[C@H]5O[C@]56[C@@H](O)C=CC(=O)[C@]6(C)[C@H]4CC[C@]23C)C1 [Withaferin A] + CC[C@H](NC(=O)[C@H](C)NC)C(=O)N1C[C@@H](O)C[C@H]1Cc1c(-c2[nH]c3cc(F)ccc3c2C[C@@H]2C[C@H](O)CN2C(=O)[C@H](CC)NC(=O)[C@H](C)NC)[nH]c2cc(F)ccc12 [Birinapant]	-42.3	
CC(C)(C)c1[nH]cnc1/C=c1\[nH]c(=O)/c(=C/c2ccccc2)[nH]c1=O [Plinabulin] + CC[C@H](NC(=O)[C@H](C)NC)C(=O)N1C[C@@H](O)C[C@H]1Cc1c(-c2[nH]c3cc(F)ccc3c2C[C@@H]2C[C@H](O)CN2C(=O)[C@H](CC)NC(=O)[C@H](C)NC)[nH]c2cc(F)ccc12 [Birinapant]	-109	
Nc1ncnc2c1ncn2[C@@H]1O[C@H](CO)[C@@H](O)[C@H]1O [Adenosine] + CC[C@H](NC(=O)[C@H](C)NC)C(=O)N1C[C@@H](O)C[C@H]1Cc1c(-c2[nH]c3cc(F)ccc3c2C[C@@H]2C[C@H](O)CN2C(=O)[C@H](CC)NC(=O)[C@H](C)NC)[nH]c2cc(F)ccc12 [Birinapant]	270	
Nc1ccc(C(=O)Nc2cccc(-c3nc(N4CCOCC4)c4oc5ncccc5c4n3)c2)cn1 + CC[C@H](NC(=O)[C@H](C)NC)C(=O)N1C[C@@H](O)C[C@H]1Cc1c(-c2[nH]c3cc(F)ccc3c2C[C@@H]2C[C@H](O)CN2C(=O)[C@H](CC)NC(=O)[C@H](C)NC)[nH]c2cc(F)ccc12 [Birinapant]	-134	
CCN1CCN(CC(=O)Nc2ccc(-c3cccc4c(=O)cc(N5CCOCC5)oc34)c3sc4ccccc4c23)CC1 + CC[C@H](NC(=O)[C@H](C)NC)C(=O)N1C[C@@H](O)C[C@H]1Cc1c(-c2[nH]c3cc(F)ccc3c2C[C@@H]2C[C@H](O)CN2C(=O)[C@H](CC)NC(=O)[C@H](C)NC)[nH]c2cc(F)ccc12 [Birinapant]	32	
C[C@H]1[C@H](C)CC[C@]2(C(=O)O)CC[C@]3(C)C(=CC[C@@H]4[C@@]5(C)C[C@@H](O)[C@H](O)[C@@](C)(CO)[C@@H]5CC[C@]43C)[C@H]12 [Asiatic acid] + CC[C@H](NC(=O)[C@H](C)NC)C(=O)N1C[C@@H](O)C[C@H]1Cc1c(-c2[nH]c3cc(F)ccc3c2C[C@@H]2C[C@H](O)CN2C(=O)[C@H](CC)NC(=O)[C@H](C)NC)[nH]c2cc(F)ccc12 [Birinapant]	84.9	
Nc1nc2[nH]cc(CCc3ccc(C(=O)N[C@@H](CCC(=O)O)C(=O)O)cc3)c2c(=O)[nH]1 [Pemetrexed disodium] + CC[C@H](NC(=O)[C@H](C)NC)C(=O)N1C[C@@H](O)C[C@H]1Cc1c(-c2[nH]c3cc(F)ccc3c2C[C@@H]2C[C@H](O)CN2C(=O)[C@H](CC)NC(=O)[C@H](C)NC)[nH]c2cc(F)ccc12 [Birinapant]	-173	
Nc1nc(=O)n([C@H]2C[C@H](O)[C@@H](CO)O2)cc1F + CC[C@H](NC(=O)[C@H](C)NC)C(=O)N1C[C@@H](O)C[C@H]1Cc1c(-c2[nH]c3cc(F)ccc3c2C[C@@H]2C[C@H](O)CN2C(=O)[C@H](CC)NC(=O)[C@H](C)NC)[nH]c2cc(F)ccc12 [Birinapant]	-352	
Nc1nc(Cl)nc2c1ncn2[C@H]1C[C@H](O)[C@@H](CO)O1 [Cladribine] + CC[C@H](NC(=O)[C@H](C)NC)C(=O)N1C[C@@H](O)C[C@H]1Cc1c(-c2[nH]c3cc(F)ccc3c2C[C@@H]2C[C@H](O)CN2C(=O)[C@H](CC)NC(=O)[C@H](C)NC)[nH]c2cc(F)ccc12 [Birinapant]	-229	-1080
COc1ccnc2[nH]cc(C(=O)C(=O)N3CCN(C(=O)c4ccccc4)C[C@H]3C)c12 + CC[C@H](NC(=O)[C@H](C)NC)C(=O)N1C[C@@H](O)C[C@H]1Cc1c(-c2[nH]c3cc(F)ccc3c2C[C@@H]2C[C@H](O)CN2C(=O)[C@H](CC)NC(=O)[C@H](C)NC)[nH]c2cc(F)ccc12 [Birinapant]	263	
C#Cc1cccc(Nc2ncnc3cc(OC)c(OCCCCCCC(=O)NO)cc23)c1 + CC[C@H](NC(=O)[C@H](C)NC)C(=O)N1C[C@@H](O)C[C@H]1Cc1c(-c2[nH]c3cc(F)ccc3c2C[C@@H]2C[C@H](O)CN2C(=O)[C@H](CC)NC(=O)[C@H](C)NC)[nH]c2cc(F)ccc12 [Birinapant]	-55.2	
Cc1cnc(Nc2ccc(OCCN3CCCC3)cc2)nc1Nc1cccc(S(=O)(=O)NC(C)(C)C)c1 + CC[C@H](NC(=O)[C@H](C)NC)C(=O)N1C[C@@H](O)C[C@H]1Cc1c(-c2[nH]c3cc(F)ccc3c2C[C@@H]2C[C@H](O)CN2C(=O)[C@H](CC)NC(=O)[C@H](C)NC)[nH]c2cc(F)ccc12 [Birinapant]	70.3	
CCC(CC)CC1(C(=O)Nc2ccccc2SC(=O)C(C)C)CCCCC1 [Dalcetrapib] + CC[C@H](NC(=O)[C@H](C)NC)C(=O)N1C[C@@H](O)C[C@H]1Cc1c(-c2[nH]c3cc(F)ccc3c2C[C@@H]2C[C@H](O)CN2C(=O)[C@H](CC)NC(=O)[C@H](C)NC)[nH]c2cc(F)ccc12 [Birinapant]	134	
O=C(Nc1nnc(-c2ccco2)o1)c1cc(-c2ccccc2)nc2ccccc12 + CC[C@H](NC(=O)[C@H](C)NC)C(=O)N1C[C@@H](O)C[C@H]1Cc1c(-c2[nH]c3cc(F)ccc3c2C[C@@H]2C[C@H](O)CN2C(=O)[C@H](CC)NC(=O)[C@H](C)NC)[nH]c2cc(F)ccc12 [Birinapant]	57.7	
CO[C@@]12[C@H](COC(N)=O)C3=C(C(=O)C(C)=C(N)C3=O)N1C[C@@H]1N[C@@H]12 [Mitomycin C] + CC[C@H](NC(=O)[C@H](C)NC)C(=O)N1C[C@@H](O)C[C@H]1Cc1c(-c2[nH]c3cc(F)ccc3c2C[C@@H]2C[C@H](O)CN2C(=O)[C@H](CC)NC(=O)[C@H](C)NC)[nH]c2cc(F)ccc12 [Birinapant]	-351	-1240
CCOc1ccc(Cc2cc([C@@H]3O[C@H](CO)[C@@H](O)[C@H](O)[C@H]3O)ccc2Cl)cc1 [Dapagliflozin] + CC[C@H](NC(=O)[C@H](C)NC)C(=O)N1C[C@@H](O)C[C@H]1Cc1c(-c2[nH]c3cc(F)ccc3c2C[C@@H]2C[C@H](O)CN2C(=O)[C@H](CC)NC(=O)[C@H](C)NC)[nH]c2cc(F)ccc12 [Birinapant]	212	
CCc1cnn2c(NCc3ccc[n+]([O-])c3)cc(N3CCCC[C@H]3CCO)nc12 + CC[C@H](NC(=O)[C@H](C)NC)C(=O)N1C[C@@H](O)C[C@H]1Cc1c(-c2[nH]c3cc(F)ccc3c2C[C@@H]2C[C@H](O)CN2C(=O)[C@H](CC)NC(=O)[C@H](C)NC)[nH]c2cc(F)ccc12 [Birinapant]	5.95	-374
Cc1cc(O)c2c3c4c(cc(O)c13)C(C)(C)C(=O)c1c(O)cc(O)c(c1-4)C2=O [Resistomycin] + CC[C@H](NC(=O)[C@H](C)NC)C(=O)N1C[C@@H](O)C[C@H]1Cc1c(-c2[nH]c3cc(F)ccc3c2C[C@@H]2C[C@H](O)CN2C(=O)[C@H](CC)NC(=O)[C@H](C)NC)[nH]c2cc(F)ccc12 [Birinapant]	-31.1	
